# pAkt inh: inhibitors of Akt phosphorylation. activity change, % for hits at 50 µM. 0.32% of 360,000 active. Neuro2A IGF-stimulated pAkt S473 HTRF, 20 min; hits give low values; in the data active = activity change below about -80%; inconclusive = mostly about -51% to -80%; note: % is set by controls: 0 for no effect and ±100 for the full control effect
#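 Neuro2A cells (4,500/well, DMEM with 0.5% FBS) were treated with compound at a single 50 µM final concentration, stimulated with 6 nM IGF for 20 min at 37 °C, and lysed. Phospho-Akt Ser473 was read by HTRF as 665/615 ratio ×10^4.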
# RXFP1 ag: activates the human relaxin receptor RXFP1; Q9HBX9; HEK293T-RXFP1 cAMP TR-FRET, 30 min; response scale: percent of porcine relaxin response, buffer zero; Potency, µM (highest dose often 57.5 µM), without a hit: at the highest dose activation, usual class: activators; 0.3% of 370,000 active; active = well fitted activation curve with a large enough effect; inconclusive = small, poorly fitted or top-dose-only effect; note: potency is the fitted concentration of half-maximal effect; % is set by controls: 0 for no effect and ±100 for the full control effect; nearly all actives have a fitted effect of over 60% in size
# Target sequence (Q9HBX9 whole entry, looked up): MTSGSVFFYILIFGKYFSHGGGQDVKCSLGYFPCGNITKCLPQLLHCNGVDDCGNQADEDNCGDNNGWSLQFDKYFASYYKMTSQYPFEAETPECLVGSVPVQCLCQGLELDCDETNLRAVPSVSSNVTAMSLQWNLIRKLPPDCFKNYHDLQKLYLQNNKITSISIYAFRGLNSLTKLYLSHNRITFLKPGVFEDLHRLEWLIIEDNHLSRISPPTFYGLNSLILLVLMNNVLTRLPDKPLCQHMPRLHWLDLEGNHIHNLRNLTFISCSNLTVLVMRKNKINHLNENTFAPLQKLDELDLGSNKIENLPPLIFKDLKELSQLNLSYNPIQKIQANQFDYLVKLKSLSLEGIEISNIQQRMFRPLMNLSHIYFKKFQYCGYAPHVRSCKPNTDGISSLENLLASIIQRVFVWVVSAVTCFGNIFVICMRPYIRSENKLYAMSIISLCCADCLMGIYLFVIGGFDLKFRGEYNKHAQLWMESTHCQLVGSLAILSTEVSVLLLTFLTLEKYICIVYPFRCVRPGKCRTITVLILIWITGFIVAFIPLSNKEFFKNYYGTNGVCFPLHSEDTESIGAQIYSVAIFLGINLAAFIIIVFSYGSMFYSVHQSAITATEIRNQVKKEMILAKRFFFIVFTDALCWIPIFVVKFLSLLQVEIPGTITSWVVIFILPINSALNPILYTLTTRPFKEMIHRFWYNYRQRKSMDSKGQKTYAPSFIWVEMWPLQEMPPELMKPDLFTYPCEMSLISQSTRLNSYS
#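 HEK293T cells stably expressing RXFP1 were pretreated with the PDE4 inhibitor Ro 20174, exposed to compounds for 30 min at 37C, lysed, and cAMP was read by TR-FRET. Data normalized to buffer (basal) and 29 nM porcine relaxin (100%).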
# TSHR antag: human thyrotropin receptor antagonism | activity change, negative = inhibition, % at 11.5 µM | AID 504810 | 0.2% of 330,000 active | TSHR-expressing cells, TSH-stimulated cAMP HTRF, 2 h; hits give low values;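 active = activity change below a set negative limit, meaning inhibition stronger than a set level, cut at about -70% in these data; inconclusive = activity change between two set negative limits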; note: % is set by controls: 0 for no effect and ±100 for the full control effect
#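 Inhibition of cAMP made by TSHR-expressing cells under TSH stimulation (4nM final, EC80; 2 h, 37 deg C) is quantified with a one-step lysis HTRF kit, anti-cAMP cryptate versus cAMP-d2.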
# gsp antagonist: antagonists of gsp mutant (McCune-Albright syndrome); gsp-mutant cells, cAMP HTRF, 30 min; Potency, µM (doses to about 76.9 µM), without a hit: top-dose activity change, negative = inhibition, hits mostly inhibitors; 0.4% of 340,000 active; calls by dose curve; cell line not stated here;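 note: intracellular cAMP measured with PDE inhibitor Ro 20-1724 present during compound exposure; potency is the fitted concentration of half-maximal effect; % is set by controls: 0 for no effect and ±100 for the full control effect; nearly all actives have a fitted effect of over 65% in size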
#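 Cells, 2000/well, grown 16–24 h in DMEM 10% FBS with 0.5 mg/ml G418, then compounds plus […] (300 uM addition stock), 30 min at 37C. cAMP read by HTRF (cAMP-d2 and anti-cAMP antibody-K in lysis buffer) after 30 min RT.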
# RXFP1 antag: blocks the human relaxin receptor RXFP1 | HEK293-RXFP1, relaxin-stimulated cAMP HTRF, 30 min; hits give low values | 0.59% of 350,000 active | activity change, negative = inhibition, % at 57.5 µM | Q9HBX9;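 active = activity change of -60% or lower, but not beyond a set lower limit; inconclusive = change between -60% and -40%, or beyond the set limit; inactive = change above -40%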; note: % is set by controls: 0 for no effect and ±100 for the full control effect
# gsp ag: agonists of gsp mutant (McCune-Albright syndrome). gsp mutant cells, cAMP HTRF, 30 min. Potency, µM (top dose mostly 76.9 µM), for inactives: at the top dose activation (cAMP increase), usual class: activators. 0.13% of 340,000 active; active = well fitted activation curve with a large enough effect; inconclusive = small, poorly fitted or top-dose-only effect, or another doubt; inactive = no such curve, though single readings can be large or run the other way; cell line not stated here;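 note: phosphodiesterase inhibitor Ro 20-1724 added with compounds to block cAMP breakdown; potency is the fitted concentration of half-maximal effect; nearly all actives have a fitted effect of over 60% in size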
#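 Cells in DMEM/10% FBS with G418 were pretreated with compounds in DMSO plus […] (300 uM stock) for 30 min at 37C. cAMP was measured by HTRF (cAMP-d2 plus anti-cAMP antibody-K) after 30 min at room temperature.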
# * hit, by the source's call; i = inactive; u = inconclusive; x = not tested or not shown; [ ] = another dose, or the depositor's remark. Shown are actives, neighbours in structure and some others; about 1.3% of the full set was active somewhere.
SMILES,pAkt inh,RXFP1 ag,TSHR antag,gsp antagonist,RXFP1 antag,gsp ag
Cc1cccc(-c2cccc(NC(=O)C3CCCN(C(=O)c4csc(C)n4)C3)c2)c1 (stereo unspecified),i,0.4%,-4.7,35.5µM*,10.4,u
Clc1cccc(N2CCN(c3nc4ccccc4n4cnnc34)CC2)c1,x,3.2%,x,x,x,x
Cc1ccc(-c2nnc3ccc(SC(C)C(=O)O)nn23)cc1 (stereo unspecified),i,u,3.7,15.0%,x,10µM*
COc1ccc(C(=O)C2CCCN(C3Cc4ccccc4C3)C2)c(OC)c1 (stereo unspecified),i,0.9%,-24.0,-4.7%,-64.7*,-9.6%[15.4 µM]
Cc1ccc(CSCc2ccc(C(=O)NCCc3ccc(Cl)cc3)o2)cc1,x,-0.2%,x,x,-34.8,x
O=C(CCCCCn1c(=S)[nH]c2ccc(N3CCOCC3)cc2c1=O)NCc1ccc2c(c1)OCO2,i,u,-1.6,-10.4%,u,13.4%[15.4 µM]
CN1N=C(N)c2cn(C3OC(COP(=O)(O)O)C(O)C3O)c3ncnc1c23 (stereo unspecified),i,x,x,-4.1%,-5.9,u
CCN(C(=O)COC(=O)c1nccnc1N)c1cccc2ccccc12,i,x,-4.2,6.6%,-2.1,-0.6%[15.4 µM]
CSCC[C@H](NC(=O)c1cc([N+](=O)[O-])ccc1Cl)c1nc2ccccc2[nH]1,i,1.5%,3.5,-5.5%,8.9,0.7%
CCOC(=O)CSC1=NC(=O)/C(=C\c2ccc(Cl)cc2)S1,i,-1.1%,-27.8,31.6µM*,-16.2,16.7%
Cc1cc(C(=O)N2CCCC(N3CCN(c4cccc(C(F)(F)F)c4)CC3)C2)no1 (stereo unspecified),i,0.0%,3.2,4.3%,-13.8,-39.9%
O=S1(=O)CCC(N=Nc2c(O)n(Cc3ccccc3)c3ccccc23)C1 (stereo unspecified),i,3.2%,-5.4,-0.6%,10.0,-0.5%
O=C(NCCCCCCNC(=O)c1ccccc1O)c1ccccc1O,i,7.2%,-28.4,44.7µM*,-22.8,-3.0%[15.4 µM]
Cc1nn(CC(C)C)c(Cl)c1C(=O)N(c1ccc(Cl)cc1F)S(C)(=O)=O,i,-0.3%,-3.6,-1.9%,-22.1,9.3%
CCC(C)S(=O)(=O)c1oc(-c2cccs2)nc1S(=O)(=O)c1ccccc1 (stereo unspecified),x,0.5%,x,x,-78.8*,x
C[C@H](NC(=O)NCc1ccc(F)cc1)C(=O)O,i,0.6%,3.5,13.9%,0.2,-12.3%
CCCCOc1ccccc1Cn1c(=O)oc2ccccc21,-111.6%*,1.9%,-24.8,-4.1%,-14.9,-36.5%
CCOC(=O)c1c(NC(=O)c2cc(-c3ccc(Br)cc3)on2)sc(C)c1C,x,4.9%,x,x,-4.7,x
CCn1c(SCC(=O)Nc2ccc(NC(C)=O)cc2)nc2c1c(=O)n(C)c(=O)n2C,i,15.8µM*,4.4,7.1%,22.8,63.9%[15.4 µM]
CC(C)OCC(O)CN1CCNCC1 (stereo unspecified),-115.4%*,0.0%,-18.2,5.2%,8.6,-0.3%
CN(C)c1ccc(C=Nc2ccc(N(C)C)cc2)cc1,i,-7.0%,-39.4,u,u,5.4%
Cc1cccc(NC(=O)NNC(=O)c2cc3ccccc3cc2O)c1C,i,-2.3%,2.8,-14.9%,-66.2*,-2.1%[15.4 µM]

# Screening results as filed in PubChem BioAssay.
